From PubChem BioAssay
JMJD2A Tudor: inhibitors of human JMJD2A Tudor domain | O75164 | AlphaScreen JMJD2A-Tudor / H3K4me3 peptide binding | Potency, µM (series often up to 114 µM), usual class: inhibitors | hit rate 4.4% among 390,000 | AID 504339; further: nearly all actives have a fitted effect of over 50% in size
HP1b chromo inh: inhibitors of HP1-beta chromodomain binding to methylated histone tails; Potency, µM (doses to about 114 µM), usual class: inhibitors; AlphaScreen HP1-beta / biotin-H3K9me3 peptide binding; hit rate 0.56% among 390,000; further: nearly all actives have a fitted effect of over 70% in size
Target sequence (P83916 whole entry, looked up): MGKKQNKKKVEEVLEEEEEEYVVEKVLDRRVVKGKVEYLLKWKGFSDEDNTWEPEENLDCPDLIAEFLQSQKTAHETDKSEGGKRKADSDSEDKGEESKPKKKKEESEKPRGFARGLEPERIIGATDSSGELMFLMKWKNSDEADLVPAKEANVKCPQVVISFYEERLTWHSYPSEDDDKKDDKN
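AlphaScreen: HP1-beta (50 nM) preformed 30 min with biotin-H3(1-18)K9me3 peptide (50 nM) in PBS pH 7.4, 0.01% Tween-20. Compound added for 30 min at RT, then streptavidin donor/nickel chelate acceptor beads (10 ug/mL) for 30 min.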
BAZ2B block: blocks human BAZ2B | hit rate 4.4% among 360,000 | Q9UIF8 | Potency, µM (doses to about 114 µM), actives largely listed as inhibitors | AlphaScreen BAZ2B-H3K14Ac peptide displacement; further: nearly all actives have a fitted effect of over 60% in size
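Compounds, titrated to a top concentration of 110 uM, were incubated 30 min at room temperature with preformed BAZ2B/acetyl-K14 H3 peptide complex (50 nM each). Proximity signal was measured by AlphaScreen after 20 min with beads.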
G9a inh: G9a (human) methyltransferase inhibition | hit rate 8.8% among 350,000 | Potency, µM (top dose mostly 102 µM), hits mostly inhibitors | Q96KQ7 | G9a H3K9 monomethylation, AlphaScreen, 2 h | AID 504332; further: nearly all actives have a fitted effect of over 75% in size
Target sequence (Q96KQ7 913-1193 limits assumed): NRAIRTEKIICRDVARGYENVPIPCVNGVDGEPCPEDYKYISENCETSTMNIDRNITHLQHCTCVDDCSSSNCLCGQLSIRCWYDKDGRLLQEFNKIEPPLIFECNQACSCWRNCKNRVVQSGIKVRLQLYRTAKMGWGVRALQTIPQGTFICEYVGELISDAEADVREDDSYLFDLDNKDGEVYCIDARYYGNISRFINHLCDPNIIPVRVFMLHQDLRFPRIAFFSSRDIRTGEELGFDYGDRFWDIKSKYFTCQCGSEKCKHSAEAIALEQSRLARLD
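AlphaScreen detection with an anti-monomethyl H3K9 antibody quantified product after a 2 h room-temperature reaction containing 500 nM biotinylated H3K9 peptide, 20 µM SAM and 20 nM enzyme, which had been preincubated 15 min with compound.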
ALOX12 inh: blocks human arachidonate 12S-lipoxygenase | P18054 | AID 1671190 | purified 12hLO, xylenol orange hydroperoxide absorbance | Potency, µM (titrated, usually from 108 µM), most hits filed as inhibitors | hit rate 1.1% among 580,000
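Hydroperoxide product was detected by ferrous iron/xylenol orange as the 573 to 405 nm absorbance ratio. Arachidonic acid at 40 uM (final) was turned over for 30 min at room temperature by 150 nM human 12hLO, pH 7.0 Hepes buffer, after 15 min compound preincubation.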
Sfp PPTase inh: inhibitors of Bacillus subtilis Sfp phosphopantetheinyl transferase. hit rate 3.5% among 310,000. Q9F4F7. Biochemical Sfp PPTase activity, qHTS. Potency, µM, actives largely listed as inhibitors;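 further: the enzyme is Sfp with the accession as filed and its product quenches rhodamine fluorescence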
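Step 1, compound plus 15 nM Sfp-PPTase, 15 min, room temperature. Step 2, add rhodamine-CoA (5 uM) and BHQ-2-YbbR (12.5 uM). Step 3, read 525/598 nm fluorescence at 0 and 30 min.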
Hits are given with their value; – = inactive; ? = inconclusive; · = no result given; ! = not active in a repeat; [ ] = remark or other dose. Shown are actives, neighbours in structure and some others; about 8.7% of the full set was active somewhere. The call rests on the fitted dose curve; in most records, active means well fitted curve in the direction sought with a large enough effect; inconclusive means small, poorly fitted or top-dose-only effect, or another doubt; inactive means no such curve, though single readings can be large; an effect the other way counts as inactive or inconclusive.

SMILES	JMJD2A Tudor	HP1b chromo inh	BAZ2B block	G9a inh	ALOX12 inh	Sfp PPTase inh
Cc1ccc(NC(=O)CSc2nc(-c3ccccc3)nc3cc(=O)[nH]n23)cc1	·	·	·	·	–	·
CCN(CC(=O)NC(C)C)C(=O)c1ccc(SC(C)C)cc1	·	·	·	·	–	·
Cc1ccc(CNC(=O)CSc2nc3ccccc3o2)cc1	·	·	·	·	–	·
NC(=O)C1CCN(C(=O)COc2ccc3c4c(c(=O)oc3c2)CCCC4)CC1	–	–	?	–	–	–
COc1cc(F)ccc1-c1cc(-c2c(C)noc2C)cc2c1C(=O)N(C)C2=O	·	·	·	·	–	·
CCc1cc(=O)oc2c(CNCc3c(F)cccc3Cl)c(O)ccc12	–	–	–	–	–	–
CC(=O)OCC1=C(C(=O)O)N2C(=O)[C@@H](NC(=O)Cc3cccs3)[C@@H]2SC1	·	·	·	?	·	–
Fc1ccc(-c2nc3ccc(Br)cn3c2Cc2ccsc2)cc1	·	·	·	·	–	·
COC(=O)c1ccc(Oc2coc3cc(OCc4ccc(Cl)cc4)ccc3c2=O)cc1	·	·	·	·	–	·
C/C(=C/C(=O)C(F)(F)F)N1CCN(c2ccccn2)CC1	·	·	·	·	–	·
CCCCCC(=O)CC	·	·	·	·	–	·
Cc1cc(C(F)(F)F)n2nc(C(=O)O)c(Cl)c2n1	–	–	–	–	45µM	–
CCOC(=O)Cc1nnc(SC(C)C(=O)Nc2cccc(F)c2)n1C (stereo not drawn)	·	·	·	·	–	·
COc1ccc(OC)c(CN2CCC(C(=O)N3CCOCC3)CC2)c1	2.24µM	?	?	10µM	?	–
COc1ccc(/C=N/O)cc1	·	·	·	·	–	·
O=S(=O)(N1CCCCC1)N1CCN(CC(O)COc2ccc3cc(Br)ccc3c2)CC1 (stereo not drawn)	–	–	–	–[12.7 µM]	–	–
O=C(O)c1ccc(N/N=C/c2ccc(F)c(F)c2)cc1	–	–	–	4.5µM	?	–
COC(=O)c1[nH]c2ccc(Br)cc2c1NC(=O)CN1CCCc2ccccc21	–	–	–	–	–	–
CCN(CC)CC(=O)NC(=O)NCCc1cccs1	·	·	·	·	–	·
O=C(O)C(Cc1ccccc1)N1C(=O)/C(=C/c2cccs2)SC1=S (stereo not drawn)	?	–	?	22.4µM	?	–
O=C(OCc1cccs1)C1=NN(C2CCS(=O)(=O)C2)C(=O)CC1 (stereo not drawn)	·	·	·	·	–	·
CN(C)c1cccc(C(=O)Nc2nc3ccccc3[nH]2)c1	44.7µM	?	35.5µM	50.1µM	?	–
Cc1cc(C(=O)N2CCC(Cc3nc(-c4ccccc4)n[nH]3)CC2)nn1C	·	·	·	·	–	·
CC(=O)Oc1cccc(N2C(=O)C3C(C2=O)C2C=CC3C23CC3)c1 (stereo not drawn)	–	–	–	44.7µM	–	–
Cc1ccc(-n2c(C)c([N+](=O)[O-])c3ccc(O)cc32)cc1	·	·	–	50.1µM	–	17.8µM
SMILES	JMJD2A Tudor	HP1b chromo inh	BAZ2B block	G9a inh	ALOX12 inh	Sfp PPTase inh
Cc1cccc(NC(=O)CNC(=O)Cn2ncc(Cl)c(Cl)c2=O)c1C	44.7µM	70.8µM	·	·	·	·
FC(F)(F)c1ccc(/C=N/N2CCN(Cc3cccc4ccccc34)CC2)cc1	–	–	–	–	–	–
Cc1cc(C)cc(NC2=CC(=O)CC(c3ccco3)C2)c1 (stereo not drawn)	–	–	–	–	–	–
Cc1cc(NC(=O)COc2ccccc2C)ccc1NC(=O)c1cccs1	–	–	–	79.4µM	–	–
CCCCCCCCOC(=O)c1c(CSC(=N)N)n(C)c2cc(Br)c(OC(C)=O)cc12	?	?	–	·	?	40µM
Cc1ccc2oc(=O)c(/C=C(\O)CC(C)C)nc2c1	–	–	–	50µM	–	–
CCOc1ccccc1N1CCN(Cc2cc3c(cc2[N+](=O)[O-])OCO3)CC1	?	–	?	70.8µM	–	–
O=C(NCc1ccc2c(c1)OCO2)c1ccccc1	–	–	–	–	–	–
CCOC(=O)c1sc2nc3c(SCC(=O)O)cc(C(=O)c4cc(F)ccc4O)cn3c(=O)c2c1C	40µM	?	35µM	79µM	?	?
O=C(NNS(=O)(=O)c1ccc([N+](=O)[O-])cc1)C(=O)Nc1cccc(C(=O)O)c1	?	–	56µM	8.9µM	?	40µM
COc1ccc(-c2sc3cc(OC)c(OC)cc3c2C#CC2(O)CCCCC2)cc1	–	–	79.4µM	–[0.501 µM]	–	·
CCCCNc1ccc(S(=O)(=O)c2cccc([N+](=O)[O-])c2)cc1[N+](=O)[O-]	–	–	?	7.9µM	–	–
COc1ccc(/C=C(/C#N)C(=O)c2c(Cl)cccc2Cl)cc1	·	·	·	·	6.31µM	·
CC(C)NC(=O)N1CCCC1c1nc(CCOCC2CC2)no1 (stereo not drawn)	·	·	·	·	–	·
CCC(=O)NCCn1c(C)cc2ccccc21	–	–	–	44.7µM	·	–
Cc1ccc(NC(=O)c2cc(-c3ccco3)on2)cc1C	–	–	?	50µM	?	?
CCCCCCCCCCCCCCCCCC(=O)OCC(C)O (stereo not drawn)	·	·	·	25µM	·	–
CC(=O)c1cccc(NC(=O)COC(=O)Cc2cccc3ccccc23)c1	·	·	·	·	–	·
Cc1ccc2cccc(NC(=O)COc3ccc(C(C)C)cc3)c2n1	·	·	·	·	–	·
Cc1onc(-c2ccccc2Cl)c1C(=O)NCCn1c(C)cc2ccccc21	–	–	–	50.1µM	·	–
CC(NCC(=O)Nc1cc(S(=O)(=O)N2CCOCC2)ccc1Cl)c1ccc(Cl)cc1Cl (stereo not drawn)	–	–	–	–[12.7 µM]	–	·
CC(C)NC(=O)CSc1nc(Cc2cccs2)nc2ccccc12	–	–	–	25µM	–	–
Cc1ccc(CNn2cn[nH]c2=S)cc1	8.9µM	–	·	·	?	·
Cc1occc1-c1nnc(SCC(=O)Nc2ccccc2)n1CCc1ccccc1	–	–	–	–[12.7 µM]	?	–
Oc1cc2c(c(Cl)c1O)CCNCC2c1ccccc1 (stereo not drawn)	45µM	–	·	11µM	?	50µM
SMILES	JMJD2A Tudor	HP1b chromo inh	BAZ2B block	G9a inh	ALOX12 inh	Sfp PPTase inh
CN(C)c1ncc(C(=O)O)cn1	?	–	·	–	–	–
Cc1ccc(Cl)cc1-n1ncc2c(Nc3cccc4c3CCCC4)ncnc21	·	·	·	·	–	·
CC1=CC2=NC(=O)/C(=C\c3cccn3CCOc3cc(C)cc(C)c3)C(=N)N2O1	?	–	?	40µM	–	?
CCOc1ccc2[nH]c(=O)c(C(c3nnnn3C3CCCCC3)N3CCN(CC)CC3)cc2c1 (stereo not drawn)	–	–	·	–	–	–
Cc1c(C(=O)N(Cc2ccc(N(C)C)cc2)CC2CCCO2)oc2ccc(Br)cc12 (stereo not drawn)	13µM	?	10µM	13µM	–	·
COc1ccc(-c2ncccc2OC(=O)C23CC4CC(CC(C4)C2)C3)cc1	–	–	?	25µM	–	–
